The list is not random: actives were taken first. Their share in the collection is about 4%.
TRHR PAM – qHTS for Small Molecule Agonists and Allosteric Enhancers of Human TRH Receptor: Primary Screen for Enhancers. Thyrotropin-releasing hormone receptor (Homo sapiens), P34981. TRHR cells, fluo-8 calcium fluorescence, EC20 TRH enhancement. enhancement, % at 2 µM. actives 0.66% (n = 360,000). AID 493056, 2011; in the data active = enhancement above about 30%
Target sequence (P34981 whole entry, looked up): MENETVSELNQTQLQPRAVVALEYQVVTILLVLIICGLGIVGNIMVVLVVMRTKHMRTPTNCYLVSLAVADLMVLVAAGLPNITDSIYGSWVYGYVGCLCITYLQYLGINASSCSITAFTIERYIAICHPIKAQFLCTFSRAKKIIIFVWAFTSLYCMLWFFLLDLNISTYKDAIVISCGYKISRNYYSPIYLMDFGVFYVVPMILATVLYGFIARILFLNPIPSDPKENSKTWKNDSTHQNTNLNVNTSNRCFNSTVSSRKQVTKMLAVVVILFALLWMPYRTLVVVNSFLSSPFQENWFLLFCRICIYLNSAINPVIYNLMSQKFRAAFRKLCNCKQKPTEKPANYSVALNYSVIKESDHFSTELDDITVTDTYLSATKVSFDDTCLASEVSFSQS
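Enhancer read-out: after compound pinning and an initial kinetic agonist-mode read, an EC20 of TRH (10 nM final) was injected and fluo-8 calcium signal (Ex 480/Em 530) followed at 1 s/cycle for 100 cycles in TRHR-expressing cells.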
D1 agonist – Allosteric Agonists of the Human D1 Dopamine Receptor: qHTS; activation, % at 2 µM; HEK293 T-REx D1 cells, calcium flux, agonist mode; actives 1% (n = 360,000)
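Inducible HEK293 T-REx D1 cells, force-coupled to calcium signalling, were plated at 4000 cells/well with tetracycline and held overnight at 30 C. After no-wash calcium dye loading, compound-evoked calcium rise over 180 s flagged agonists.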
TRHR agonist – qHTS for Small Molecule Agonists and Allosteric Enhancers of Human TRH Receptor: Primary Screen for Agonists; actives 0.18% (n = 360,000); activation, % at 2 µM; TRHR cells, calcium flux fluo-8, FDSS agonist mode; AID 493084, 2011
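Agonist-mode FDSS calcium read (Ex 480/Em 530, 1 s cycles) in 1536-well TRHR cells with fluo-8 dye, after 10-cycle baseline and 23 nL compound addition; TRH at EC20 (10 nM final) added afterwards for the enhancer phase.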
GRP78 ERSR act – qHTS for Inducers of the Endoplasmic Reticulum Stress Response (ERSR) in Human Glioma: qHTS. U87-MG GRP78 promoter luciferase reporter, 16 h. Potency, µM, most hits filed as activators. actives 0.02% (n = 420,000). AID 602332, 2012; active = well fitted activation curve with a large enough effect; note: series mostly up to about 76 µM; nearly all actives have a fitted effect of over 35% in size
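Stably transfected U87-MG glioma cells carrying a GRP78-based luciferase sensor; 16 h compound incubation. Luminescence end-point read 10 min after Bright-Glo addition at room temperature.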
D1 antagonist – Antagonist of Human D 1 Dopamine Receptor: qHTS; HEK293 TREx D1 cells, calcium flux, dopamine EC80; hits give low values; activity change, negative = inhibition, % at 10 µM; actives 3.2% (n = 360,000); AID 504652, 2011; in the data active = activity change below about -30%
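HEK293 T-REx cells expressing inducible, force-coupled D1 receptor; no-wash Ca dye, 30–90 min RT. Cmpd → 180 s read at 1 Hz → EC80 DA → 180 s read.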
D1 PAM – Potentiators of Human D1 Dopamine Receptor: qHTS | D(1A) dopamine receptor (Homo sapiens), P21728 | HEK293 TREx D1 cells, calcium flux, dopamine EC20 potentiation | potentiation, % at 10 µM | actives 0.036% (n = 360,000) | AID 504651, 2011; in the data active = potentiation above about 30%
Large screens that a line does not name were inactive; ! = not active in a repeat. Cut-off read from the data, not from the text of the source, unless noted: active = activation above about 30%; inactive = the rest.

C=CCN(c1ccccc1)S(=O)(=O)c1cccc(C(=O)OCC(=O)NCCOC)c1	none
Cc1ccc(S(=O)(=O)NCCC(=O)O)cc1	none
Cc1ccc(-c2csc3nc(CN(C)Cc4ccccc4)[nH]c(=O)c23)cc1	D1 antagonist -36
O=[N+]([O-])c1ccc(CSc2ncnc3c2ncn3C2OC(CO)C(O)C2O)cc1 (configuration not stated)	none (no result: TRHR PAM, D1 agonist, TRHR agonist, D1 antagonist, D1 PAM)
Cc1cc(C)c(S(=O)(=O)c2cccc(Br)c2C)c(=O)[nH]1	none
CCOc1ccccc1CNC(=O)c1cc2oc3ccccc3c2n1CC	D1 antagonist -42.8
COCCC(=O)N1CCC(Oc2ccc(C(=O)N(C)CCCC3CCCC3)cc2)CC1	D1 antagonist -33
NC(=O)OC[C@@H]1[C@H](NC(=O)/C(=N/OCC(=O)O)c2csc(N)n2)C(=O)N1S(=O)(=O)O	none (no result: TRHR PAM, D1 agonist, TRHR agonist, D1 antagonist, D1 PAM)
COc1cccc(-n2cc(C(=O)NCCc3ccc(C)cc3)c3ccccc3c2=O)c1	D1 antagonist -48.4
CC(C)Oc1ccc(OCCCN2CCCCCC2)cc1	none
S=C(NCc1ccc(Cl)cc1Cl)Nc1ccccc1	D1 antagonist -31
O=C(c1ccc(Br)s1)N1CCN(Cc2ccc3c(c2)OCO3)CC1	D1 antagonist -35
COc1cc(-c2cc(NC=O)c3ncc(-c4ccc(C(C)=O)cc4)n3c2)ccc1O	none (no result: TRHR PAM, D1 agonist, TRHR agonist, D1 antagonist, D1 PAM)
CCO/N=C(\C)c1c(O)cc(C(C)C)n(-c2ccccc2)c1=O	D1 antagonist -36.0
OCc1ccccc1OCCCOc1cccc2cccnc12	D1 antagonist -31
O=[N+]([O-])c1c(Nc2ccccc2O)ccc2nonc12	none
CCCCOc1cccc(C2c3c(oc4ccccc4c3=O)C(=O)N2c2ccccn2)c1 (configuration not stated)	none
CNC(=O)CCc1nc(-c2ccc(C(C)(C)C)cc2)no1	none
Cc1c(C(=O)N2CCCCCC2)c(S(=O)(=O)Nc2ccc(OC(F)(F)F)cc2)c(C)n1C	none
COc1ccc(C(C)=O)cc1Cn1nc(C)c([N+](=O)[O-])c1C	none
CCOc1ccc(C(=O)Nc2cccc(C)n2)cc1	TRHR PAM 41
CC[C@H](C)[C@H](NC(=O)[C@H](CC(C)C)NC(=O)[C@H](CO)NC(=O)[C@H](CCC(=O)O)NC(=O)[C@H](CC(C)C)NC(=O)[C@H](Cc1ccc(O)cc1)NC(=O)[C@H](CCCCN)NC(=O)[C@H](CCCCN)NC(=O)[C@H](C)NC(=O)[C@H](CO)NC(=O)[C@H](CC(C)C)NC(=O)[C@H](CCC(N)=O)NC(=O)CNC(=O)[C@H](CC(C)C)NC(=O)[C@H](CC(C)C)NC(=O)[C@H](CCCNC(=N)N)NC(=O)[C@H](CO)NC(=O)[C@H](Cc1ccccc1)NC(=O)[C@H](CC(=O)O)NC(=O)[C@H](CO)NC(=O)[C@@H](NC(=O)[C@H](Cc1ccccc1)NC(=O)[C@@H](NC(=O)CNC(=O)[C@H](CC(=O)O)NC(=O)[C@H](C)NC(=O)[C@@H](N)Cc1cnc[nH]1)C(C)C)[C@@H](C)O)C(N)=O	none (no result: TRHR PAM, D1 agonist, TRHR agonist, D1 antagonist, D1 PAM)
CCOC(=O)c1c(C)[nH]c(C)c1S(=O)(=O)N(C)CC(=O)NCc1cccc(Br)c1	D1 antagonist -36!
CC12CCC(=O)N1C(C(=O)Nc1ccc(F)c(Cl)c1)CS2 (configuration not stated)	TRHR PAM 35
Cc1nn(-c2ccccc2)c2c1N(CC(=O)N1CCN(c3ccc(F)cc3)CC1)C(=O)CS2	none
COc1cccc(C(=O)/C=C/Nc2ccc(S(=O)(=O)Nc3ccc(C(C)=O)cc3)cc2)c1	D1 antagonist -34
Cc1cc2c(s1)c1cnn(Cc3cc(F)ccc3C)c(=O)c1n2C	none (no result: GRP78 ERSR act)
Cc1ccc(Cl)cc1N1CCN(C(=O)c2cnn(-c3ccc(Cl)cc3)c2C2CCNCC2)CC1	D1 agonist 38.5
O=C(CSc1nc(-c2ccc(F)cc2)[nH]c1-c1ccccc1)Nc1ccccc1	none
O=C(/C=C/c1ccc(Cl)cc1)OCC(=O)c1ccc[nH]1	none
C[C@@H]1CN(Cc2ccc3c(c2)CN(Cc2cccc4c2OCO4)CCO3)C[C@H](C)O1	none (no result: TRHR PAM, D1 agonist, TRHR agonist, D1 antagonist, D1 PAM)
NCC(O)COCCC12CC3CC(CC(C3)C1)C2 (configuration not stated)	none
COc1ccccc1NC(=O)CN(c1ccc(C)cc1)S(=O)(=O)c1c(C)n[nH]c1C	D1 antagonist -53.5
COc1ccc(CCNC(=O)c2cc(Cl)nc3ccccc23)cc1	none
Cc1ncc(CN2CCCC(C(=O)Nc3ccc(-c4cccc(F)c4)cc3)C2)cn1 (configuration not stated)	D1 antagonist -33
CCOc1ccc([N+](=O)[O-])c(N)c1	D1 antagonist -33
O=C(NNC(=O)c1cccc(Br)c1)Nc1ccc(Cl)cc1	D1 antagonist -37
COc1ccc(CN2C(=O)c3oc4ccc(F)cc4c(=O)c3C2c2ccc(O)cc2)cc1 (configuration not stated)	D1 antagonist -36
CCc1cc(=O)oc2cc(O[C@@H]3O[C@H](CO)[C@@H](O)[C@H](O)[C@H]3O)c(Cl)cc12	TRHR PAM 33
CC(C)n1c(S(=O)(=O)O)nc2ccccc21	D1 antagonist -34
NC(=O)CS(=O)(=O)c1nc2ccccc2n1Cc1ccccn1	D1 antagonist -38
C#CCOCCOCCOCCNc1nc(N2CCN(C(=O)CCCCCCCCCCNC(=O)[C@H](CCCCN)n3cc(CCO)nn3)CC2)nc(N2CCN(C(=O)CCCCCCCCCCNC(=O)[C@H](CCCCN)n3cc(C[C@@H](C)CC)nn3)CC2)n1	D1 agonist 70.1
Cc1cc(C)n(-c2nc(NCCCN(C)C)c3c4c(sc3n2)CCCC4)n1	none
COc1ccc(CN2C(=O)N(c3ccc(F)cc3)C(=O)C2CC(=O)Nc2ccccc2)cc1 (configuration not stated)	none
CN(Cc1ccco1)c1ncnc2ccc(-c3ccccc3Cl)cc12	D1 antagonist -40!
Cc1c(NC(=O)c2cc(-c3cccs3)nc3ccccc23)c(=O)n(-c2ccccc2)n1C	none
CCOC(=O)COc1ccccc1/C=C\[N+](=O)[O-]	D1 antagonist -86.4
Cc1cccc(NC(=O)C2CCCN(S(=O)(=O)c3c(C)nn(C)c3C)C2)c1 (configuration not stated)	none (no result: TRHR PAM, D1 agonist, TRHR agonist, D1 antagonist, D1 PAM)
CNC(=O)c1cc(S(=O)(=O)N2CC(C)OC(C)C2)ccc1N1CCCCC1 (configuration not stated)	TRHR PAM 40.8
Nc1nc(-c2ccccc2)c(-c2ccccc2)s1	none
Cc1cc(OCCSc2nnc(-c3cccs3)n2C)ccc1Cl	D1 agonist 34.8
CCN(Cc1ccncc1)Cc1ccc2c(c1)CN(C(=O)c1ccccc1-n1cccn1)CCO2	none (no result: TRHR PAM, D1 agonist, TRHR agonist, D1 antagonist, D1 PAM)
CCCCn1c(-c2csc(CCC)c2)n[nH]c1=S	D1 agonist 57
COc1ccc(N2CCN(Cc3nc4scc(-c5cccs5)c4c(=O)[nH]3)CC2)cc1	none

Screening data from PubChem.
